Measurements reported in PubChem BioAssay AID720708 (National Center for Advancing Translational Sciences (NCATS), 2013).
The whole screen tested about 360,000 compounds, of which about 660 (0.18%) were called active. About 2% were inconclusive and are not listed. Shown is part of a subset that was picked to be rich in actives. A number with no mark means an inactive call. The call rests on the fitted dose curve; in most records, active means well fitted inhibition curve with a large enough effect; inconclusive means small, poorly fitted or top-dose-only effect; inactive means no such curve, though single readings can be large or run the other way.

These molecules were tested against Rap guanine nucleotide exchange factor 4 (Homo sapiens) (UniProt Q8WZA2) (assay: qHTS for Antagonist of cAMP-regulated guanine nucleotide exchange factor 2 (EPAC2): primary screen). Details: EPAC2 GEF exchange of Rap1B-BODIPY-GDP, fluorescence; series mostly up to 114 µM; activity, negative = inhibition: at the top concentration.
Chain of Rap guanine nucleotide exchange factor 4 (Homo sapiens) (Q8WZA2 whole entry, looked up): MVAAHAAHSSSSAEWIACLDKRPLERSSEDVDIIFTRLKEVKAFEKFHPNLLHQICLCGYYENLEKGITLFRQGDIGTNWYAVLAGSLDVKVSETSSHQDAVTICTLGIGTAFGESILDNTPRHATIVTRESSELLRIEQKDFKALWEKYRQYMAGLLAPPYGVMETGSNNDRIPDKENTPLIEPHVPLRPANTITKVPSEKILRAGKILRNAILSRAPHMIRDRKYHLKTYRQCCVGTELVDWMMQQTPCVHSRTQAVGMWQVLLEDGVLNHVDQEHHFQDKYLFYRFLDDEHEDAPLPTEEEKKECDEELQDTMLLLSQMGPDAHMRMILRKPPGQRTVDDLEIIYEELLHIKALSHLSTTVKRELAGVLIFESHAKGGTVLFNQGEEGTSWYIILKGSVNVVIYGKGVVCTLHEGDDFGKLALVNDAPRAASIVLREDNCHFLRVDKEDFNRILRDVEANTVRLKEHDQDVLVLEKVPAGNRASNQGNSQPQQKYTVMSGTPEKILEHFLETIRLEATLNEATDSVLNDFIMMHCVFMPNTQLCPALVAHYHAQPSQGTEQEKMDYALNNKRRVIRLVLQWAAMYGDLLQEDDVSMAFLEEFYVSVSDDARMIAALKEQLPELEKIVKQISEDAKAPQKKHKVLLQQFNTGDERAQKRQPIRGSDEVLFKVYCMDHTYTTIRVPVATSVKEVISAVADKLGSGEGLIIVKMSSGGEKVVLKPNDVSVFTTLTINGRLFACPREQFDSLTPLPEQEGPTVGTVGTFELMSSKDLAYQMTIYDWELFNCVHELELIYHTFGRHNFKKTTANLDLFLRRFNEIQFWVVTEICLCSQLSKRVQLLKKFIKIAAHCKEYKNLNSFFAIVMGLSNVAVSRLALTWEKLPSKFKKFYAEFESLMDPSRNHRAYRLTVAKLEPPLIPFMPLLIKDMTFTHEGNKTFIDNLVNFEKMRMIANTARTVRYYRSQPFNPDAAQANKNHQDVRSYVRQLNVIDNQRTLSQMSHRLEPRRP
Source text: In multi-cellular eukaryotic organisms, the effects of cAMP are transduced by two ubiquitously-expressed intracellular cAMP receptors, the classic protein kinase A/cAMP-dependent protein kinase (PKA/cAPK) and the more recently discovered exchange protein directly activated by cAMP/cAMP-regulated guanine nucleotide exchange factor (EPAC/cAMP-GEF). Both PKA and EPAC are ubiquitously expressed in all tissues, and an increase in intracellular cAMP levels will lead to the activation of both PKA and EPAC. Therefore, careful dissections of the individual role and relative contribution of EPAC and PKA within the overall cAMP signaling in various model systems are critical for further elucidating the mechanism of cAMP signaling. To date no EPAC-specific antagonists and agonist, as well as isoform-specific agonists have been reported, and developing EPAC-specific pharmacological probes to determine the physiological functions that EPAC play in the overall cAMP-mediated signaling remains a major challenge within the research field. Furthermore, identified regulators of EPAC may lead to new mechanism-based therapeutic strategies specifically targeting the EPAC / cAMP-signaling components as EPAC has been implicated to play important roles in major human pathological conditions such as diabetes, heart disease, and cancer.
This qHTS will be used to screen the Molecular Libraries Small Molecule Repository (MLSMR) as a concentration-titration series using the NCGC unique quantitative screening (qHTS) platform to find inhibitors for EPAC2. In addition, this assay will also be used as a counterscreen for the EPAC1 qHTS. This fluorescent based assay is developed and validated for EPAC2 that measures exchange using EPAC effector Rap1 complex with BODIPY-GDP, a GDP analog with a tethered fluorophores. Inhibitors are identified by monitoring the change in fluorescence signal as the exchanged free BODIPY-GDP has a reduced fluorescence compared to Rap1-bound BODIPY-GDP. Decrease in signal (inhibition) is the desired outcome for the EPAC2 antagonist while no activity in this assay is desired for the EPAC1 antagonist counterscreen.
NIH Chemical Genomics Center [NCGC]
NIH Molecular Libraries Probe Centers Network [MLPCN]
Assay Submitter (PI): Xiaodong Cheng, The University of Texas, Medical Branch
Briefly, three uL of reagents (100 nM EPAC2, 250 nM RAP1B-BODIPY-GDP, 50 uM GDP) were dispensed into a 1536-well Greiner black solid-bottom medium binding assay plate. Controls and test compounds (23 nL) were transferred to the plate via a Kalypsys pin tool equipped with a 1536-pin array. The plates were centrifuged at 1,000 rpm for 15 seconds followed by 5 minute incubation at room temperature. The assay plates were read at 5 minute intervals for 30 minutes in the ViewLux plate reader using 480nm excitation and 540nm emission filters. The results were normalized to the agonist positive control ATA and DMSO.
Further: nearly all actives have a fitted effect of over 45% in size.
On the % scale 0 is the no-effect control and ±100 the full control effect; potency means the concentration at half of the fitted maximal effect.

| Structure (SMILES) | activity, negative = inhibition | Potency |
| --- | --- | --- |
| CCc1nn(CCCC(=O)Nc2ccc(C)c(C)c2)c(=O)c2cc3occc3n12 | -2.6% |  |
| O=C(O)CCCN1C(=O)C2C3c4ccccc4C(c4ccccc43)[C@@H]2C1=O (stereo partly drawn) | 6.33% |  |
| Cc1[nH]c2ccccc2c1C(=O)c1cc([C@H](NC(=O)OC(C)(C)C)C(C)C)sc1N | -19.1% |  |
| COCOCCn1cc(CN2CCS(=O)(=O)N(Cc3ccc(-c4ccccc4)cc3)C(CC(C)C)C2=O)nn1 (stereo not drawn) |  | 10 µM (active) |
| CC(C)N(C(=O)Cn1cc(S(=O)(=O)CC(=O)N2CCOCC2)c2ccccc21)C(C)C | 1.79% |  |
| CCC(CC)C(C(=O)NC1CCCC1)N1CCN(c2cc(C)nc3ccccc23)CC1 (stereo not drawn) | 0.749% |  |
| C=CCSC(CC)(CC)C(N)=O | 4% |  |
| CCN1CCN(C(=O)c2cc3cc4ccc(OC)cc4nc3s2)CC1 | -2.76% |  |
| Cc1cc(NC(=O)Cn2nc(C(F)(F)F)c3c2CCCC3)no1 | 12.3% |  |
| CCOC(=O)N1CCN(C(=O)CSc2nc(C)nc3c2c(=O)n(C)c(=O)n3C)CC1 | -1.46% |  |
| O=C(COC(=O)c1cccc(Cl)c1Cl)NC1CCCCCC1 | 0.941% |  |
| COC(=O)C[C@@H]1C=C[C@@H](NS(=O)(=O)c2cccc(OC)c2)[C@@H](CO)O1 | -11% |  |
| COc1ccc(C2CC(=O)n3c(nc4ccccc43)S2)cc1OC (stereo not drawn) |  | 17.8 µM (active) |
| COc1ccccc1NC(=O)N1CCCC1C(=O)NCc1cccs1 (stereo not drawn) | 0.017% |  |
| CC1CCCN(C(C(=O)Nc2ccc(C(C)C)cc2)c2ccc3c(c2)OCO3)C1 (stereo not drawn) | 11.7% |  |
| CCOC(=O)c1cc(S(=O)(=O)NCCc2ccc(OC)c(OC)c2)cn1C | -4.79% |  |
| COC(=O)c1sccc1NC(=O)c1ccc(Cl)cc1 | 5.53% |  |
| N#CCOc1ccc(C2=NO[C@@H]3[C@@H]4C[C@@H]([C@H]5C(=O)N(c6ccc7c(c6)OCO7)C(=O)[C@@H]45)[C@H]23)cc1 | -9.46% |  |
| O=c1[nH]c(SCc2cccc(F)c2)nc2ccccc12 | 1.6% |  |
| C#CCOCCOCCOCCNc1nc(N2CCN(C(=O)[C@H](CO)n3cc([C@@H](N)C(C)C)nn3)CC2)nc(N2CCN(C(=O)[C@H](CCC(=O)O)n3cc([C@@H](N)[C@H](C)CC)nn3)CC2)n1 | 5.29% |  |
| CC1(C)OC(=O)C2=C(C[C@@H](C3CCCC3)O[C@@H]2c2ccc(Cl)cc2)O1 | -4.79% |  |
| COCCn1nnnc1CN1CCC(NC(=O)Nc2cccc(OC)c2)CC1 | 1.59% |  |

| Structure (SMILES) | activity, negative = inhibition | Potency |
| --- | --- | --- |
| Cc1ccc(-n2ncc3c2CC(C)(C)CC3NC(=O)CCc2cnn(C)c2)cc1 (stereo not drawn) | -0.921% |  |
| COc1cccc2c(N/N=C/c3ccco3)cc(C)nc12 |  | 12.6 µM (active) |
| Cc1ccc2nc(NC(=O)CSc3nc(=O)n(CCCN(C)C)c4c3CCC4)sc2c1 |  | 79.4 µM (active) |
| CC(C)(C)NC(=O)C(CCc1ccccc1)n1c(=O)c(-c2ccccc2)nc2ccccc21 (stereo not drawn) | 1.14% |  |
| FC(F)(F)c1cccc(-c2nc3ccccc3n2C(c2ccccc2)c2nc3ccccc3[nH]2)c1 (stereo not drawn) | 4.94% |  |
| CCOC(=O)[C@]12CCCC=C1N(CCC1=CCCCC1)C(=O)[C@H](CC(=O)NCCCCc1ccccc1)C2 | -10.5% |  |
| CC(C)OC(=O)c1sc2nc3c(cc2c1N)C(=O)CCC3 | 7.66% |  |
| O=C(Nc1cc(Cl)ccc1N1CCOCC1)c1ccc(N2CCCC2=O)cc1 | 0.558% |  |
| Cc1ccc(C(=O)N[C@H](C(=O)N2CCN(c3ncccn3)CC2)C(C)C)cc1 | 38.4% |  |
| CC(C)OC(=O)Cn1nc(C(F)(F)F)c2c1CCCC2 | -0.377% |  |
| CCN(c1ccccc1)S(=O)(=O)c1ccc2[nH]c(=O)[nH]c2c1 | -7.42% |  |
| C#CCOCCOCCOCCNc1nc(N2CCN(C(=O)C([C@@H](C)CC)n3cc(C(N)COC(=O)C(F)(F)F)nn3)CC2)nc(N2CCN(C(=O)[C@H](CCCCN)n3cc(C(N)CC(C)C)nn3)CC2)n1 (stereo partly drawn) | 4.15% |  |
| COc1c(F)c(F)c(-c2csc(N)n2)c(F)c1F | 1.67% |  |
| CCOc1ccccc1Oc1cn[nH]c1-c1ccc(OC)cc1O | -10.8% [at 57.1 µM] |  |
| CC1CCCC(NC(=O)CN2CCN(Cc3ccc(Cl)cc3)C2=O)C1C (stereo not drawn) | -0.841% |  |
| Cc1cc(C)nc(SC2CCCCC2NS(=O)(=O)c2ccc(Cl)cc2)n1 (stereo not drawn) | -5.29% |  |
| CC(=O)CSc1nc(CCc2ccccc2)c(C#N)c(=O)[nH]1 | 5.04% |  |
| COc1ccc(-c2ccc(CN3C(CC(C)C)C(=O)N(Cc4cn(CC5CCCCC5)nn4)CCS3(=O)=O)cc2)cc1 (stereo not drawn) | 4.18% |  |
| CN(C)c1ccc(NC(=O)c2ccncc2)c2ccccc12 | 4.4% |  |
| Cc1cccc(C)c1NC(=O)C(c1ccc(C(F)(F)F)cc1)n1c(=O)c(-c2ccco2)nc2ccccc21 (stereo not drawn) | -16.5% |  |
| CCOC(=O)C1C(C)C(C(C)(C)C)N(S(=O)(=O)c2ccc(C)cc2)C1c1ccccc1 (stereo not drawn) | -18.2% |  |
